Only some compounds are listed: those with a hit (about 1.8% of all), similar ones and a draw of the others.
SUMO Mot1 rescue: blocks SUMOylation pathway, rescuing yeast Mot1-301 growth | 320,000 tested, 1% active | AID 2716 | growth rescue, % at 18.8 µM | S. cerevisiae Mot1-301 growth rescue, ATP luminescence, 38.5C; percent above DMSO median, 100 means doubled;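 active means every valid replicate shows activation above 250% relative to neutral control wells; inactive means the rest, any valid replicate at or below 250%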
NALP1 inh: NALP1 inhibition | AID 2071 | S. cerevisiae NALP1/ASC/caspase-1 growth, X-gal OD620, 72 h | inhibition, % at 10 µM | 280,000 tested, 0.61% active; in the data active means inhibition mostly above about 24%, no sharp cut-off; inactive means mostly below about 32%
PolyA inhibitor: blocks polyadenylation in yeast reporter cells; S. cerevisiae SKY197-pL101 polyadenylation reporter, beta-gal luminescence; efflux-impaired pdr1/pdr3 knockout yeast; score 100 = 6 SD above DMSO; activity score, % at 12 µM; 300,000 tested, 0.02% active; AID 1875;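 active means lowest replicate activity score at least 50, where 100 means six control SD above control mean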;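 further: yeast exposed to compound for 9 h at 30 °C; higher score means more reporter readthrough which indicates perturbed polyadenylation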
NLRP3 yeast inh: inhibitors of NALP3 inflammasome in yeast; Yeast reconstituted NLRP3/ASC/caspase-1, beta-gal luminescence, 24 h; inhibition, % at 10 µM; 330,000 tested, 0.39% active;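 active means inhibition of 50% or more; inactive means inhibition below 50%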
NALP3 yeast conf: confirmation of NALP3 inhibitors in yeast; shares compounds with NLRP3 yeast inh; inhibition, % at 10 µM; yeast expressing human NALP3, luminescence; 1,300 tested, 81% active; in the data active means inhibition above about 48%
Casp1-ASC yeast: caspase-1-ASC yeast counter-screen hit; shares compounds with NLRP3 yeast inh; yeast expressing Caspase-1-ASC, luminescence counter screen; inhibition, % at 10 µM; 1,000 tested, 66% active
NALP3 retest: confirmation retest of NALP3 inhibitors in yeast. inhibition, % at 10 µM. yeast expressing human NALP3, luminescence read-out. 1,000 tested, 53% active. AID 488794. shares compounds with NLRP3 yeast inh
A number is an active result; n = inactive; x = not tested or not shown. Unless noted, no stated cut-off is given here; in the data, active means inhibition above about 50%; inactive means the rest.

SMILES	SUMO Mot1 rescue	NALP1 inh	PolyA inhibitor	NLRP3 yeast inh	NALP3 yeast conf	Casp1-ASC yeast	NALP3 retest
O=C(NCc1ccccn1)Nc1ccc(Cl)cc1Cl	n	n	n	n	x	x	x
CN1CCN(c2ccc(NC(=O)c3cccc(OCc4ccccc4)c3)cc2)CC1	n	31	n	50	55	n	n
COc1ccc(NC(=O)CSc2c3c(nc4ccccc24)CCC3)c(OC)c1	n	n	n	n	x	x	x
Cc1ccc(S(=O)(=O)Cn2nnnc2CN2CCN(C(=O)c3ccco3)CC2)cc1	n	n	n	n	x	x	x
CC(Oc1ccc(Br)cc1)C(=O)Nc1nc(-c2ccccn2)cs1 (stereo unspecified)	n	n	n	51	77	89	81
c1ccc(CCNc2nc(-c3cccnc3)cs2)cc1	n	n	n	n	x	x	x
COc1cccc(C2c3[nH]c4ccccc4c3CCN2CCCn2cccn2)c1 (stereo unspecified)	n	n	n	n	x	x	x
Cc1cc(NC(=O)c2ccc(F)cc2F)n(-c2nc3ccccc3[nH]2)n1	n	n	n	n	x	x	x
O=C(Nc1ccnn1C1CCN(Cc2cc(Cl)ccc2O)CC1)C1CC1	n	n	n	n	x	x	x
O=C(Nc1ccc(Nc2ccccc2)cc1)c1cccc(F)c1	n	n	n	57	72	51	57
Cc1cccc(N/N=C2/COC(C)(C)CC2=O)c1	n	n	n	n	x	x	x
Cc1noc(C)c1C(=O)Nc1nc2ccc(F)cc2s1	n	x	x	65	50	62	54
Cc1ccc(-c2noc(C3CCCN(C(=O)c4ccccc4Br)C3)n2)cc1 (stereo unspecified)	n	n	n	n	x	x	x
CC(C)(C)c1ccc(C(=O)Nc2cccc(-n3cnnn3)c2)cc1	n	n	n	52	65	58	n
CCCCC(C)n1[nH]c(=O)c2c(C)cc(C)nc21 (stereo unspecified)	n	n	n	n	x	x	x
CCc1noc(C)c1C(=O)Nc1nc2c(C)cc(C)cc2s1	n	x	n	72	77	75	61
O=C(Nc1cccc(F)c1)c1ccccc1	n	n	n	60	84	68	68
O=C(Cc1cccs1)Nc1nc(-c2ccccc2)cs1	x	n	n	n	x	x	x
CCc1noc(C)c1C(=O)Nc1nc2ccc(F)cc2s1	n	x	n	68	78	75	66
Cc1ccc(O)c(C2=NNC(c3ccc(Cl)cc3)C2)c1 (stereo unspecified)	n	n	n	n	x	x	x
O=C(Nc1ccc2c(c1)OCCO2)c1cc2ccccc2o1	n	n	n	53	69	63	73
C[C@]12CCC3C(CC[C@H]4CC(O)CC[C@]34C)C1CC/C2=N/O (stereo partly specified)	n	n	n	51	73	71	55
CCN(CC)CCNC(=O)c1ccc2c(c1)NC(=O)c1ccccc1S2	n	n	n	n	x	x	x
O=C(Nc1ccc2c(c1)OCCO2)c1cccc(Br)c1	n	n	n	52	73	50	51
CSc1ccc(/C=N/NC(=O)CN2CCN(Cc3ccccc3)CC2)cc1	n	n	n	n	x	x	x
SMILES	SUMO Mot1 rescue	NALP1 inh	PolyA inhibitor	NLRP3 yeast inh	NALP3 yeast conf	Casp1-ASC yeast	NALP3 retest
COc1cccc(C(C[N+](=O)[O-])c2c(C)[nH]n(-c3ccccc3)c2=O)c1 (stereo unspecified)	n	85	n	52	58	n	n
COc1ccc(N2CC(C(=O)NCCc3ccc(OC)c(OC)c3)CC2=O)cc1 (stereo unspecified)	n	n	n	n	x	x	x
O=C(O)CCCC(=O)N1CCOCCOCCOCCOCC1	n	n	n	n	x	x	x
COc1cccc2sc(N(CCN(C)C)C(=O)c3ccc4c(c3)CCCC4)nc12	n	n	n	n	x	x	x
O=C(Nc1ccc(Nc2ccccc2)cc1)c1ccccc1F	n	n	n	52	68	58	64
N#CCSc1nnc(-c2c[nH]c3ccccc23)o1	n	n	n	n	x	x	x
O=c1cc(-c2ccccc2Cl)oc2ccc([N+](=O)[O-])c(O)c12	n	n	n	57	72	n	57
CCCCCCCCCC(=O)N[C@H](CN1CCOCC1)[C@H](O)c1ccccc1	n	x	n	n	x	x	x
CC1(C)C2CC[C@]3(C)C(CC=C4[C@@H]5C[C@@](C)(CO)[C@@H]6C[C@@]5(CC[C@]43C)C(=O)O6)[C@@]2(C)CC[C@@H]1O (stereo partly specified)	n	x	n	55	58	n	n
Cc1cccc(NC(=O)c2nc[nH]c2C(=O)N[C@@H](CC(C)C)C(=O)OCc2ccccc2)c1	n	x	n	n	x	x	x
CC(CC(=O)c1cccs1)CC(=O)c1cccs1	n	n	n	n	x	x	x
CCC(=O)n1nc(-c2ccccc2)nc1N	n	n	n	n	x	x	x
Cc1ccc(C)c(NC(=O)c2cc3ccccc3o2)c1	n	n	n	55	n	52	n
COc1cccc(C(=O)Nc2ccccc2)c1	n	n	n	51	80	n	n
Cc1ccc(/C=C2\SC(=S)N(/N=C/c3cc([N+](=O)[O-])ccc3O)C2=O)o1	n	n	n	n	x	x	x
Cc1cc(NS(=O)(=O)c2ccc(NC(=O)/C=C/c3ccccc3)cc2)nc(C)n1	n	x	x	n	x	x	x
O=C(Nc1cccc(F)c1)c1ccc2c(c1)OCO2	n	n	n	65	65	68	62
Cc1cccc(NC(=O)CSc2nnc(-c3cc(C)n(-c4ccccc4)c3C)o2)c1C	n	n	n	n	x	x	x
CCOC(=O)c1oc2c(c1C)/C(=N/O)CCC2	n	n	n	n	x	x	x
C[C@]12CCC3C(CC[C@H]4CC(O)CC[C@]34C)C1CC/C2=N/NC(=O)c1ccncc1 (stereo partly specified)	n	n	n	56	80	55	n
c1ccc(COc2ccc(OCCCN3CCCC3)cc2)cc1	n	n	n	n	x	x	x
Cc1ccc(NC(=O)CCn2cccc2)cc1C	n	n	n	59	74	n	n
COc1cccc(OC)c1C(=O)Nc1nc2ccc([N+](=O)[O-])cc2s1	n	n	n	55	74	x	x
Cc1ccc(NC(=O)c2ccccc2)cc1C	n	x	x	52	75	n	n
CC(=O)[C@@]1(O)CCC2C3CC[C@H]4C[C@@H](O)CC[C@]4(C)C3CC[C@@]21C (stereo partly specified)	n	x	x	n	x	x	x
SMILES	SUMO Mot1 rescue	NALP1 inh	PolyA inhibitor	NLRP3 yeast inh	NALP3 yeast conf	Casp1-ASC yeast	NALP3 retest
COc1cccc(NC(=O)c2cccs2)c1	n	n	n	68	81	71	57
Cc1ccc(CCC(=O)Nc2ccc([N+](=O)[O-])cc2Cl)o1	n	n	n	n	x	x	x
O=C(Nc1ccc(Nc2ccccc2)cc1)c1ccc(Br)o1	n	n	n	66	76	76	74
CCCCNCCOCCSc1ccc(Cl)cc1	n	n	n	n	x	x	x
Cc1ccc(NC(=S)NNC(C)(C)C)cc1	n	n	n	51	n	61	n
CC(=O)C1=C(C)Nc2ncnn2C1c1ccccc1Cl (stereo unspecified)	n	n	n	n	x	x	x
